This note sets out measurements from PubChem BioAssay (Tox21).

Records with an inconclusive call do not appear. Where a structure was tested more than once in an assay, its records may differ in their call. Calls of active or inactive are those of the source. Unless noted, calls come from the whole dose curve; as a rule, active = well fitted curve in the direction sought with a large enough effect in the repeat runs; inconclusive = weak or mixed curves; inactive = no such curve, though single readings can be large; an effect the other way counts as inactive or inconclusive.

A short description of assay [1]: qHTS assay to identify small molecule agonists of the peroxisome proliferator-activated receptor delta (PPARd) signaling pathway - cell viability counter screen (AID 743211). Note: nearly all actives have a fitted effect of over 55% in size. The following applies: PPARd-bla HEK293H viability, CellTiter-Glo luminescence, 17 h; series mostly up to 62.6 µM. The method in brief:
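Tox21 library compounds, delivered in DMSO, were incubated 17 h with PPARd-bla HEK293H cells; cytotoxicity was taken from CellTiter-Glo luminescence read 30 min after reagent addition.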
On the technique in general: Quantitative high-throughput screening tests each substance at several concentrations.

Assay [2] has as its target Peroxisome proliferator-activated receptor delta (Homo sapiens) (UniProt Q03181). The experiment in a line: qHTS assay to identify small molecule agonists of the peroxisome proliferator-activated receptor delta (PPARd) signaling pathway (AID 743212; calls by dose curve). The following applies: HEK293H PPARd-UAS-bla, beta-lactamase FRET ratio, 17 h; series mostly up to 62.6 µM. In outline:
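Tox21 library screened in GeneBLAzer PPARd UAS-bla HEK293H cells. After compound treatment at 37 C, a FRET-based beta-lactamase substrate was applied for 2 h and fluorescence recorded.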

The nature of assay [3]: qHTS assay to identify small molecule antagonists of the peroxisome proliferator-activated receptor delta (PPARd) signaling pathway - cell viability counter screen (AID 743213). Note: nearly all actives have a fitted effect of over 50% in size. Note: potency is the fitted concentration of half-maximal effect. The following applies: PPARd-bla HEK293H viability, CellTiter-Glo luminescence, 17 h; series mostly up to 62 µM. In outline: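 PPARd-bla HEK293H cells (3000/well) got compound plus 300 nM L165041 agonist for 17 h at 37 C. Viability in the same wells came from CellTiter-Glo luminescence after 30 min at room temperature.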

Assay [4] concerns the target Peroxisome proliferator-activated receptor delta (Homo sapiens) (UniProt Q03181). Put plainly: qHTS assay to identify small molecule antagonists of the peroxisome proliferator-activated receptor delta (PPARd) signaling pathway (AID 743215; active = well fitted inhibition curve with a large enough effect in the signal ratio in the repeat runs, not every such curve was filed as active; the % refers to the signal ratio;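 note: cells stimulated with agonist L165041 at 300 nM final during compound exposure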). Conditions: HEK293H PPARd-UAS-bla, beta-lactamase FRET ratio, antagonist, 17 h; series mostly up to 62 µM. In outline:
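Cells: HEK293H with a UAS-driven beta-lactamase reporter responsive to PPARd. Compounds were co-added with L165041 (300 nM, final) and incubated 17 h at 37 C before a 2 h room-temperature FRET substrate step and fluorescence reading.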

Assay [5] can be described thus: qHTS assay to identify small molecule agonists of the farnesoid-X-receptor (FXR) signaling pathway - cell viability counter screen (AID 743218). Note: nearly all actives have a fitted effect of over 45% in size. Conditions: FXR-bla HEK293T viability, CellTiter-Glo luminescence, 16 h; series mostly up to 62.6 µM. The method in brief:
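Cells were seeded, left 5 h at 37 C and 5% CO2, then dosed with compound in DMSO for 16 h. After the beta-lactamase FRET read, CellTiter-Glo was added and luminescence measured 30 min later.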

The nature of assay [6]: qHTS assay to identify small molecule antagonists of the farnesoid-X-receptor (FXR) signaling pathway - cell viability counter screen (AID 743221; active = well fitted cell-killing curve with a large enough effect in the repeat runs, not every such curve was filed as active; note: nearly all actives have a fitted effect of over 50% in size). Conditions: FXR-bla HEK293T viability, CellTiter-Glo luminescence, 16 h; series mostly up to 62.6 µM. The method in brief:
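Cytotoxicity is taken from ATP luminescence (CellTiter-Glo, 30 min, room temperature) in FXR-bla HEK 293T cells previously incubated 16 h at 37 C with compound and chenodeoxycholic acid at 50 uM final.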

Assay [7] can be described thus: qHTS assay to identify small molecule agonists of the vitamin D receptor (VDR) signaling pathway - cell viability counter screen (AID 743224). Note: nearly all actives have a fitted effect of over 50% in size. Note: potency is the fitted concentration of half-maximal effect. Conditions: VDR-bla HEK293T viability, CellTiter-Glo luminescence, 16 h; series mostly up to 62.6 µM. The method in brief:
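Cells: VDR-bla, 2,000/well, settled 4 h. Treatment: compounds in DMSO, 16 h, 37C/5% CO2. Readout: CellTiter-Glo luminescence after 30 min RT.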

The nature of assay [8]: qHTS assay to identify small molecule agonists of the NFkB signaling pathway (AID 1159509; active = well fitted curve in the direction sought with a large enough effect in the signal ratio in the repeat runs, not every such curve was filed as active; the % refers to the signal ratio). The following applies: NFkB-bla ME-180 cells, beta-lactamase FRET ratio, 5 h; series mostly up to 61 µM. The method in brief: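 Agonist activity was read as beta-lactamase-driven FRET change (460 and 530 nm emission, 405 nm excitation) following 1.5 hr substrate loading at room temperature. Beforehand, ME-180 NFkB-bla reporter cells were treated with compounds for 5 hr at 37 C.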

A short description of assay [9]: qHTS assay to identify small molecule agonists of the NFkB signaling pathway - cell viability counter screen (AID 1159515; calls by dose curve; note: nearly all actives have a fitted effect of over 55% in size). The following applies: NFkB-bla ME-180 viability, CellTiter-Glo luminescence, 5 h; series mostly up to 61 µM. The method in brief:
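Cells are seeded (2,000 NFkB-bla ME-180 per well), rested overnight, and dosed with DMSO-dissolved compounds for 5 hr at 37 C. Viability is then read by CellTiter-Glo luminescence after 30 min at room temperature.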

The nature of assay [10]: qHTS assay to identify small molecule agonists of the endoplasmic reticulum stress response signaling pathway (AID 1159516; active = well fitted activation curve with a large enough effect in the signal ratio in the repeat runs, not every such curve was filed as active; the % refers to the signal ratio). The following applies: ESRE-bla HeLa, ER stress beta-lactamase reporter, 5 h; series mostly up to 61 µM. In outline: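 Cells are seeded at 1,500 per well and incubated overnight. Compounds in DMSO are added for 5 hr at 37 C, then beta-lactamase FRET substrate for 2 hr at room temperature, and fluorescence at 460 and 530 nm is measured.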

A short description of assay [11]: qHTS assay to identify small molecule antagonists of the retinoid-related orphan receptor gamma (ROR-gamma) signaling pathway - cell viability counter screen (AID 1159520). Note: nearly all actives have a fitted effect of over 50% in size. Conditions: Tet-on RORgamma CHO cells viability, ATP luminescence, 16 h; series mostly up to 92.4 µM. In outline: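 Tet-on ROR gamma CHO cells were given compounds for 2 hr, then doxycycline hyclate at 1 uM final, and incubated 16 hr at 37 C. Viability was measured as ATP content by CellTiter-Glo luminescence.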

Assay [12] deals with Nuclear receptor ROR-gamma (Homo sapiens) (UniProt P51449). The experiment in a line: qHTS assay to identify small molecule antagonists of the retinoid-related orphan receptor gamma (ROR-gamma) signaling pathway (AID 1159521). Conditions: Tet-on RORgamma CHO cells, RORE-luciferase, 16 h; series mostly up to 92.4 µM. The method in brief: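 Inducible-expression reporter assay: doxycycline (1 uM final) switched on RORγ in CHO cells bearing a ROR response element-luciferase construct, with test compounds present from 2 h beforehand. Decreased luminescence after 16 h defined antagonist activity.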

Assay [13] can be described thus: qHTS assay to identify small molecule agonists of the AP-1 signaling pathway - cell viability counter screen (AID 1159525; calls by dose curve; note: nearly all actives have a fitted effect of over 55% in size). Conditions: ME-180 AP-1-bla cells viability, ATP luminescence, 5 h; series mostly up to 76.8 µM. The method in brief: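 Same-well cytotoxicity counter screen of the Tox21 10K library in ME-180 cells. The readout is ATP-dependent luminescence after 5 h compound treatment. Data are normalised to DMSO and tetra n-octyl ammonium bromide controls.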

Assay [14] in a line: qHTS assay to identify small molecule agonists of the AP-1 signaling pathway (AID 1159526; calls by dose curve). Conditions: ME-180 (cervical carcinoma) AP-1-bla reporter, beta-lactamase FRET ratio, 5 h; series mostly up to 76.8 µM.
Assay [15] has as its target Bile acid receptor (Homo sapiens) (UniProt Q96RI1). The experiment in a line: qHTS assay to identify small molecule antagonists of the farnesoid-X-receptor (FXR) signaling pathway (AID 743217; active = well fitted inhibition curve with a large enough effect in the signal ratio in the repeat runs, not every such curve was filed as active; the % refers to the signal ratio). Conditions: HEK293T FXR-UAS-bla, beta-lactamase ratio, CDCA-stimulated, 16 h; series mostly up to 62.6 µM. In outline:
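Cells carrying a UAS-driven beta-lactamase reporter (GeneBLAzer FXR-UAS-bla HEK 293T) were plated and rested 5 h at 37 °C. Compounds in DMSO were added alongside chenodeoxycholic acid agonist at 50 uM final and left 16 h at 37 °C before FRET substrate readout.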

Assay [16] shares this target. Put plainly: qHTS assay to identify small molecule agonists of the farnesoid-X-receptor (FXR) signaling pathway (AID 743220; active = well fitted activation curve with a large enough effect in the signal ratio in the repeat runs, not every such curve was filed as active; the % refers to the signal ratio). The following applies: HEK293T FXR-UAS-bla, beta-lactamase FRET ratio, 16 h; series mostly up to 62.6 µM. In outline: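 FXR-UAS-bla HEK 293T cells carrying a UAS-driven beta-lactamase reporter were plated for 5 h at 37C/5% CO2, then exposed to DMSO-dissolved Tox21 10K compounds for 16 h at 37C. A LiveBLAzer B/G FRET substrate was loaded for 2 h at room temperature before fluorescence reading.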

Assay [17] addresses Vitamin D3 receptor (Homo sapiens) (UniProt P11473). Put plainly: qHTS assay to identify small molecule agonists of the vitamin D receptor (VDR) signaling pathway (AID 743222; calls by dose curve). Conditions: HEK293T VDR-UAS-bla, beta-lactamase FRET ratio, 16 h; series mostly up to 63.5 µM. In outline:
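Cells carrying a VDR-driven beta-lactamase reporter are seeded at 2,000 per well and rested 4 h. Compounds in DMSO are added for 16 h at 37C, and FRET substrate fluorescence is measured after 2 h at room temperature.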

Assay [18] has the same target. Put plainly: qHTS assay to identify small molecule antagonists of the vitamin D receptor (VDR) signaling pathway (AID 743223; active = well fitted inhibition curve with a large enough effect in the signal ratio in the repeat runs, not every such curve was filed as active; the % refers to the signal ratio). The following applies: VDR-UAS-bla HEK293T, beta-lactamase FRET ratio, 16 h; series mostly up to 61 µM. The method in brief: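 Quantitative HTS in VDR-bla reporter cells stimulated with 1alpha,25-dihydroxyvitamin D3, 3 nM final. Compound exposure 16 h, 37C, 5% CO2. Read-out: beta-lactamase FRET substrate fluorescence, 2 h RT.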

The nature of assay [19]: qHTS assay to identify small molecule antagonists of the vitamin D receptor (VDR) signaling pathway - cell viability counter screen (AID 743225). Note: nearly all actives have a fitted effect of over 50% in size. The following applies: VDR-bla HEK293T viability, CellTiter-Glo luminescence, 16 h; series mostly up to 61 µM. The method in brief: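 Same-well multiplex: following 16 h treatment of HEK 293T cells carrying a UAS-driven beta-lactamase reporter with compound and agonist (3 nM final), and a 2 h FRET substrate step, CellTiter-Glo was added and luminescence read after 30 min.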

Assay [20] can be described thus: qHTS assay to identify small molecule agonists of the endoplasmic reticulum stress response signaling pathway - cell viability counter screen (AID 1159517; calls by dose curve; note: nearly all actives have a fitted effect of over 50% in size). The following applies: ESRE-bla HeLa viability, CellTiter-Glo luminescence, 5 h; series mostly up to 61 µM. The method in brief:
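In parallel with the ESRE reporter read, cytotoxicity was scored by CellTiter-Glo luminescence (30 min, room temperature) on HeLa ESRE-bla cells dosed for 5 hr.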

Chain of Vitamin D3 receptor (Homo sapiens) (P11473 whole entry, looked up): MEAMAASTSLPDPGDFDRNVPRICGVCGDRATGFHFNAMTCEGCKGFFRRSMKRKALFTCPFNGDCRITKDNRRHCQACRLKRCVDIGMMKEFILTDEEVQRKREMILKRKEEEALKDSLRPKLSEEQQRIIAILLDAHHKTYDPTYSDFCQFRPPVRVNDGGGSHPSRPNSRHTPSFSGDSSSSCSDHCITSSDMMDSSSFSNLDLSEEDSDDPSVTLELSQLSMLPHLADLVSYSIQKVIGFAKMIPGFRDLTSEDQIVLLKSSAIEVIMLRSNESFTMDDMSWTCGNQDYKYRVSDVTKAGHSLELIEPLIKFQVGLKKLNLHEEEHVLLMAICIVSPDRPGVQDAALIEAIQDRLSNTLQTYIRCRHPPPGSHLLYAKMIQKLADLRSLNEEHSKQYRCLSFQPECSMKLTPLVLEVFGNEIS
Chain of Bile acid receptor (Homo sapiens) (Q96RI1 whole entry, looked up): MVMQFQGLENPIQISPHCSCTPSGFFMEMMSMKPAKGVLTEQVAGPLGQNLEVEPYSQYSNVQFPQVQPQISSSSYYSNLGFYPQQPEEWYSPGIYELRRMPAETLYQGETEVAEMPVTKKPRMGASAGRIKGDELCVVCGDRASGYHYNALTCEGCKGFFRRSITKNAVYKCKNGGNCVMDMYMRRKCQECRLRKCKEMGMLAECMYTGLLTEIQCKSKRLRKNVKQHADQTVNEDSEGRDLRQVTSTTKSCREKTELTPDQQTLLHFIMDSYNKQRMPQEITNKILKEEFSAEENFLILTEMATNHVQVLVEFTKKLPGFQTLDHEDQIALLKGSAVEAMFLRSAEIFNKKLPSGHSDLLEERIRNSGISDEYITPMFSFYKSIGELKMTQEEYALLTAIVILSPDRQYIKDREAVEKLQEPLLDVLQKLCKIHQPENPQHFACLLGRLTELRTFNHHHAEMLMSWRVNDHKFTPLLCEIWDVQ
Chain of Peroxisome proliferator-activated receptor delta (Homo sapiens) (Q03181 whole entry, looked up): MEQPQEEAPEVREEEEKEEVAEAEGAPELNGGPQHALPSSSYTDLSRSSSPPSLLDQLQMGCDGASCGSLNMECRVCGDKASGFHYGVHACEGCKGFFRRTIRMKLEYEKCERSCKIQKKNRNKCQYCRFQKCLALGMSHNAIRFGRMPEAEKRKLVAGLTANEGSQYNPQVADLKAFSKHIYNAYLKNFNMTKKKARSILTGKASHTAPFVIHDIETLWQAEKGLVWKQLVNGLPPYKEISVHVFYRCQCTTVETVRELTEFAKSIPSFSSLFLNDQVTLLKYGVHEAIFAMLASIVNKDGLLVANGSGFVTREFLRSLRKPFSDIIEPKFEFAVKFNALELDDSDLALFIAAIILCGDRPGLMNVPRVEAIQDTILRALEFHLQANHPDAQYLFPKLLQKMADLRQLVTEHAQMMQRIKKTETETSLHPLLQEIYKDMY

Consider `C=CC(=C)CCCC(C)(C)OC(C)=O`, for which the Potency result in [1], in assay [2], in assay [3], in assay [4], in [5] and in assay [6] was “inactive” in each case. Besides, the Potency entry in [7], in assay [11] and in assay [12] was “inactive” throughout. In addition, the result in assay [8], in assay [9], in assay [10], in assay [13] and in [14] was inactive.

Consider `CO[C@H]1O[C@H](CO)[C@@H](O)[C@H](O)[C@H]1O`, for which the Potency entry in [1], in assay [2], in assay [3], in assay [4], in assay [15] and in assay [5] was “inactive” in each case. Moreover, the Potency entry in assay [16], in assay [6], in assay [7], in assay [19], in assay [11] and in assay [12] was “inactive” throughout. For the same compound, the result in assay [17], in assay [18], in assay [8], in assay [9], in assay [10] and in assay [13] was inactive. Further, the outcome in [14] was inactive.

Regarding `Cc1oncc1C(=O)Nc1ccc(C(F)(F)F)cc1`, the Potency result in assay [2], in assay [4], in [15], in assay [5], in assay [16] and in assay [6] was “inactive” in each case. In addition, the Potency result in assay [19], in [11] and in assay [12] was “inactive” throughout. Also, the Potency is 49 µM (active) in assay [3]; 38.9 µM (active) and inactive in assay [7]. Further, the outcome in [8], in assay [9], in assay [10], in assay [13] and in [14] was inactive.

`c1ccc(COCc2ccccc2)cc1`: the Potency entry in assay [1], in [2], in [3], in assay [4], in [5] and in assay [16] was “inactive” each time. Besides, the Potency result in assay [6], in assay [7], in assay [19], in [11] and in assay [12] was “inactive” in each case. The result in assay [17], in assay [18], in assay [8], in [9], in assay [10] and in assay [13] was inactive. Moreover, in [14], the result was inactive.

Regarding `O=Cc1c(Cl)cccc1Cl`, the Potency entry in [1], in assay [2], in assay [3], in assay [4], in [5] and in assay [6] was “inactive” in each case. Moreover, the Potency entry in assay [7] and in assay [19] was “inactive” each time. Further, the outcome in assay [17], in [18], in [8], in assay [9], in [10] and in assay [20] was inactive. Moreover, the compound was called inactive in assay [13] and in [14].

For `NC(=O)Nc1ccc(Cl)c(Cl)c1`, the Potency entry in [1], in [2], in assay [3], in assay [5], in [16] and in assay [6] was “inactive” each time. The Potency entry in assay [7] and in assay [19] was “inactive” throughout. Besides, the result in [17], in [18], in [8], in assay [9], in assay [10] and in [20] was inactive. Moreover, in [14], the result was inactive.

On to `C[N+]1(C)CCC(=C(c2ccccc2)c2ccccc2)CC1`, for which the Potency entry in assay [1], in assay [3], in [5], in assay [16], in assay [6] and in assay [7] was “inactive” in each case. Moreover, the Potency entry in assay [19], in assay [11] and in [12] was “inactive” throughout. In addition, the outcome in assay [17], in assay [18], in [8], in [9], in [10] and in assay [13] was inactive. In addition, the outcome in assay [14] was inactive.
